The record followed here is the supplement of paper PMC10646978.

What all share (conditions): modulator concentration 10 µM
In test [1] the test system is RAW-Dual (murine macrophage reporter line). The test is described as follows: NF-kB reporter (SEAP) activity fold change vs agonist alone; higher = enhanced NF-kB activity. Put shortly:
(§1)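 RAW-Dual murine macrophage reporter cells were seeded at 50 000 per well in 384-well plates and pre-incubated 1 hour at 37 °C with compound pin-transferred to 10 μM final. After 1 hour, a PRR agonist was added and cells incubated overnight. Supernatant NF-κB (SEAP, QUANTI-Blue, 620 nm absorbance) and IRF (Lucia luciferase, QUANTI-Luc, luminescence) signals were divided by the mean agonist-only control on the same plate to give fold change. Two replicate plates were averaged, with errors by propagation.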

For test [2] the test system is unchanged. Kind of test: IRF reporter (Lucia luciferase) activity fold change vs agonist alone; higher = enhanced IRF activity. Put shortly: as §1
Test [3] has the same test system. The test is described as follows: viability score (confluency relative to resting cells, overnight) (fraction); higher = more viable, active = viable (0.7 or more). The gist of the method: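 A compound met the cutoff when both of two confluency masks exceeded 70% of resting cells. Those masks were made with IncuCyte software from IncuCyte images of RAW-Dual macrophages treated overnight at 10 μM final. This is the basis of the viability score, which is confluency relative to resting cells.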

[4] abbreviates: agonist: CpG ODN 1826 0.5 ug/mL.

± gives the standard deviation.

Consider `Br.NC(=O)C(c1ccccc1)(c1ccccc1)[C@@H]1CCN(CCc2ccc3c(c2)CCO3)C1`, for which the NF-kB reporter was 0.471 ± 0.18 in test [1] (setting [4]), 1.25 ± 0.27 in test [1] (agonist: LPS 0.1 ug/mL) and 1.53 ± 0.37 in test [1] (agonist: MPLA […]). For the same compound, the IRF reporter was determined as 0.485 ± 0.015 in test [2] (agonist: 3'3'-cGAMP 10 ug/mL), 1.15 ± 0.41 in test [2] (agonist: LPS 0.1 ug/mL) and 1.41 ± 0.22 in test [2] (agonist: MPLA […]). The viability score in test [3] is 0.975 (active).
On to `CCOC(=O)C1=C(Nc2ccccc2)SC(=Cc2ccc(O)c(OCC)c2)C1=O`, for which the values for the NF-kB reporter in test [1] (setting [4]), in test [1] (agonist: LPS 0.1 ug/mL) and in test [1] (agonist: MPLA […]) were 1.1 ± 0.093, 1.03 ± 0.07 and 1.15 ± 0.18, respectively. The IRF reporter in test [2] (agonist: 3'3'-cGAMP 10 ug/mL) came out at 1.1 ± 0.036; in test [2] (agonist: LPS 0.1 ug/mL), 1.26 ± 0.12; in test [2] (agonist: MPLA […]), 1.12 ± 0.16. Moreover, in test [3], the viability score is 1.01 (active).
Take `COCCOC(=O)C1=C(C)NC(C)=C(C(=O)OC/C=C/c2ccccc2)C1c1cccc([N+](=O)[O-])c1` (stereo unspecified): the results for the NF-kB reporter in test [1] (setting [4]), in test [1] (agonist: LPS 0.1 ug/mL) and in test [1] (agonist: MPLA […]) were 0.743 ± 0.078, 0.787 ± 0.037 and 0.938 ± 0.09, respectively. Besides, the IRF reporter in test [2] (agonist: 3'3'-cGAMP 10 ug/mL) came to 1 ± 0.057; in test [2] (agonist: LPS 0.1 ug/mL), 1.18 ± 0.088; in test [2] (agonist: MPLA […]), 1.17 ± 0.1. Moreover, the viability score in test [3] is 1.01 (active).
For the compound `CCc1ccc2nc(NCCCN3CCOCC3)sc2c1`, the NF-kB reporter in test [1] (setting [4]) turned out to be 0.924 ± 0.057; in test [1] (agonist: LPS 0.1 ug/mL), 1.02 ± 0.083; in test [1] (agonist: MPLA […]), 0.971 ± 0.058. The IRF reporter in test [2] (agonist: 3'3'-cGAMP 10 ug/mL) was found to be 0.866 ± 0.04; in test [2] (agonist: LPS 0.1 ug/mL), 1.19 ± 0.27; in test [2] (agonist: MPLA […]) it was 1.3 ± 0.34. Also, the viability score in test [3] is 0.99 (active).
For `Oc1c2c(nc3cc(-c4ccc(Cl)cc4)nn13)CCS2`, the NF-kB reporter in test [1] (setting [4]) is 1.1 ± 0.09; in test [1] (agonist: LPS 0.1 ug/mL), 0.945 ± 0.12; in test [1] (agonist: MPLA […]), 0.973 ± 0.031. Besides, the IRF reporter in test [2] (agonist: 3'3'-cGAMP 10 ug/mL) was found to be 0.976 ± 0.038; in test [2] (agonist: LPS 0.1 ug/mL), 0.967 ± 0.047; in test [2] (agonist: MPLA […]) it was 1.11 ± 0.14. In test [3], the viability score is 0.998 (active).
Regarding `CS(=O)(=O)C1CC2CCC(C1)N2C(=O)c1cccc(Oc2ccc(F)cc2)c1` (stereo unspecified), the NF-kB reporter in test [1] (setting [4]) is 1.07 ± 0.09; in test [1] (agonist: LPS 0.1 ug/mL), 1.13 ± 0.097; in test [1] (agonist: MPLA […]) it was 1.06 ± 0.15. Besides, the IRF reporter in test [2] (agonist: 3'3'-cGAMP 10 ug/mL) turned out to be 0.94 ± 0.048; in test [2] (agonist: LPS 0.1 ug/mL), 1.2 ± 0.085; in test [2] (agonist: MPLA […]) it was 1.33 ± 0.17. In addition, the viability score in test [3] is 0.99 (active).
Consider `NC(N)=NN=Cc1ccc(OS(=O)(=O)c2ccccc2)cc1`, for which the NF-kB reporter in test [1] (setting [4]) stood at 0.0965 ± 0.0075; in test [1] (agonist: LPS 0.1 ug/mL) it was 0.954 ± 0.048; in test [1] (agonist: MPLA […]), 1.18 ± 0.14. Moreover, the figures for the IRF reporter in test [2] (agonist: 3'3'-cGAMP 10 ug/mL), in test [2] (agonist: LPS 0.1 ug/mL) and in test [2] (agonist: MPLA […]) were 0.929 ± 0.044, 0.93 ± 0.058 and 1.04 ± 0.13, respectively. Besides, in test [3], the viability score is 0.433 (inactive).
`NC(=S)c1cc2ccc(O)cc2oc1=O`: the NF-kB reporter in test [1] (setting [4]) stood at 0.808 ± 0.16; in test [1] (agonist: LPS 0.1 ug/mL), 1.01 ± 0.082; in test [1] (agonist: MPLA […]), 2.26 ± 1.2. For the same compound, the results for the IRF reporter in test [2] (agonist: 3'3'-cGAMP 10 ug/mL), in test [2] (agonist: LPS 0.1 ug/mL) and in test [2] (agonist: MPLA […]) were 0.925 ± 0.043, 0.979 ± 0.12 and 1.05 ± 0.11, respectively. For the same compound, the viability score in test [3] is 1.01 (active).
For the compound `Cc1ccc(C(=O)c2cc(O)c(O)c([N+](=O)[O-])c2)cc1`, the NF-kB reporter in test [1] (setting [4]) was 0.889 ± 0.078; in test [1] (agonist: LPS 0.1 ug/mL), 1.09 ± 0.056; in test [1] (agonist: MPLA […]), 1.07 ± 0.049. The IRF reporter in test [2] (agonist: 3'3'-cGAMP 10 ug/mL) is 0.871 ± 0.048; in test [2] (agonist: LPS 0.1 ug/mL) it was 0.917 ± 0.081; in test [2] (agonist: MPLA […]) it was 0.946 ± 0.075. Also, the viability score in test [3] was 0.995 (active).
For the compound `COc1cc(C(C)=O)ccc1OCCCN1CCC(c2noc3cc(F)ccc23)CC1`, the NF-kB reporter in test [1] (setting [4]) came to 0.986 ± 0.15; in test [1] (agonist: LPS 0.1 ug/mL), 1.17 ± 0.31; in test [1] (agonist: MPLA […]) it was 0.924 ± 0.056. Also, the figures for the IRF reporter in test [2] (agonist: 3'3'-cGAMP 10 ug/mL), in test [2] (agonist: LPS 0.1 ug/mL) and in test [2] (agonist: MPLA […]) were 0.834 ± 0.027, 1.19 ± 0.2 and 1.12 ± 0.11, respectively. Also, the viability score in test [3] was 0.991 (active).
As for `O=C(C=Cc1ccco1)Nc1ccc(C(=O)O)cc1NC(=O)C=Cc1ccco1`, the NF-kB reporter in test [1] (setting [4]) was found to be 0.691 ± 0.069; in test [1] (agonist: LPS 0.1 ug/mL), 1.11 ± 0.061; in test [1] (agonist: MPLA […]), 0.932 ± 0.056. The IRF reporter in test [2] (agonist: 3'3'-cGAMP 10 ug/mL) stood at 0.884 ± 0.028; in test [2] (agonist: LPS 0.1 ug/mL), 1.27 ± 0.19; in test [2] (agonist: MPLA […]), 0.976 ± 0.27. Further, in test [3], the viability score was 1.02 (active).
For `CNC(C)CCC=C(C)C.CNC(C)CCC=C(C)C` (stereo unspecified) [Prestw-1023], the NF-kB reporter in test [1] (setting [4]) was 1.07 ± 0.082; in test [1] (agonist: LPS 0.1 ug/mL), 0.976 ± 0.12; in test [1] (agonist: MPLA […]) it was 1.01 ± 0.16. The results for the IRF reporter in test [2] (agonist: 3'3'-cGAMP 10 ug/mL), in test [2] (agonist: LPS 0.1 ug/mL) and in test [2] (agonist: MPLA […]) were 1 ± 0.047, 1.17 ± 0.16 and 1.23 ± 0.28, respectively. In test [3], the viability score is 1.04 (active).
`CCOc1ccc2nc(SC(c3ccccc3)c3ccccc3)sc2c1`: the NF-kB reporter in test [1] (setting [4]) is 1.01 ± 0.17; in test [1] (agonist: LPS 0.1 ug/mL), 0.967 ± 0.099; in test [1] (agonist: MPLA […]), 0.974 ± 0.14. The IRF reporter in test [2] (agonist: 3'3'-cGAMP 10 ug/mL) came out at 1.01 ± 0.036; in test [2] (agonist: LPS 0.1 ug/mL) it was 1.2 ± 0.18; in test [2] (agonist: MPLA […]), 1.04 ± 0.31. Also, the viability score in test [3] is 0.661 (inactive).
